Hits are enriched below; roughly 1.2% of the tested compounds scored in any of these assays.
LMP1 NFkB inh: inhibitors of Epstein-Barr LMP1-induced NF-kappaB reporter; inhibition, % at 12.5 µM; LMP1-induced NF-kappaB luciferase reporter cells, luminescence; actives 0.69% (n = 350,000); AID 504558; in the data active = inhibition above about 41%;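 note: 0% = neutral control wells and 100% = reference inhibitor control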
SRC3 inh: inhibits human SRC3 coactivator; HEK293 GAL4-SRC3 luciferase reporter, luminescence; inhibition, % at 3.6 µM; actives 0.17% (n = 360,000);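 active = inhibition above a per-campaign cutoff, the mean of all compounds plus 3 SD, cut at about 60% in these data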;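 note: 0% = DMSO-treated cells and 100% = gossypol-treated cells at 36 µM; higher means less SRC3-driven luciferase light from the GAL4 reporter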
Target sequence (Q9Y6Q9 whole entry, looked up, the tested form may be a part): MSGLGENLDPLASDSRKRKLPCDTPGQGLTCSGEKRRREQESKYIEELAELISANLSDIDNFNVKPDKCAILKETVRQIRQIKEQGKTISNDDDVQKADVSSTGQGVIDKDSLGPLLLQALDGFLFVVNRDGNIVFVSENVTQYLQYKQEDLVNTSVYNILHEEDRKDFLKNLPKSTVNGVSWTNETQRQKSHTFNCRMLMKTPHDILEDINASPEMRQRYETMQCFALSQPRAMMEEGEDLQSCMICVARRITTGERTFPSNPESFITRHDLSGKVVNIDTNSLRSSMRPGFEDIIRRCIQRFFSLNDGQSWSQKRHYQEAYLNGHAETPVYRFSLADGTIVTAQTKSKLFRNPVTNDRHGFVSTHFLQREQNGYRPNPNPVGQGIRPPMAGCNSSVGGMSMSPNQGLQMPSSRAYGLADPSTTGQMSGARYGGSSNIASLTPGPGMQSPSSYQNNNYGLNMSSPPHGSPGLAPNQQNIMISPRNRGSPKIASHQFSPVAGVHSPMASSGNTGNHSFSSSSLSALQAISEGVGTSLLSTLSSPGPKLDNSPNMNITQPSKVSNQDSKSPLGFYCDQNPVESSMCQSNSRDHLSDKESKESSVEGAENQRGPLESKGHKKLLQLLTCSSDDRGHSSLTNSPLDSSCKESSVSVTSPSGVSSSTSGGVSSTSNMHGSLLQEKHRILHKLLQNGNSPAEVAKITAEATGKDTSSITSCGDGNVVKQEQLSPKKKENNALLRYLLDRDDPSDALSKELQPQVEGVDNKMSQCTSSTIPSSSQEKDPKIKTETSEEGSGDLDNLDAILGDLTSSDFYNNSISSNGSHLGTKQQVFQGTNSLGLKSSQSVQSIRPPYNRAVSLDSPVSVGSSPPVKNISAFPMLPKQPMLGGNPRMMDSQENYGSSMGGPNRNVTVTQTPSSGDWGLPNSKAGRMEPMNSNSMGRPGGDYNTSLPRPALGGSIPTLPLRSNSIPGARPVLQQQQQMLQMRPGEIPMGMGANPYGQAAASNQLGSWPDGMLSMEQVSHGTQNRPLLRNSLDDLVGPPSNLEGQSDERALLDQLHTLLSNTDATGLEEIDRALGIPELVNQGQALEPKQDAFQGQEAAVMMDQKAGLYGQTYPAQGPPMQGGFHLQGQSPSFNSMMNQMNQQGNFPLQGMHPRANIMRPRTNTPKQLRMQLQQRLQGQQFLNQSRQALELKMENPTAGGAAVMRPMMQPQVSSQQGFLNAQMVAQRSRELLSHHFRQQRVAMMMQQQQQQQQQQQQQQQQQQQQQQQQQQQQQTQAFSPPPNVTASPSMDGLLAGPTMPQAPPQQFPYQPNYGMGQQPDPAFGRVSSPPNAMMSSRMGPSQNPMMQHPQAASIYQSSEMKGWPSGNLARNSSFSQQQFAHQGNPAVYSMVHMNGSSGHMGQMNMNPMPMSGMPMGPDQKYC
NR5A2 inv ag: suppresses constitutive activity of human LRH-1; inhibition, % at 3.6 µM; O00482; HEK293T StAR-luciferase reporter, LRH-1 transfected, 24 h; actives 0.13% (n = 360,000);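 active = inhibition above the mean inhibition of all tested compounds plus 3 SD, cut at about 73% in these data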;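 note: 0% = DMSO wells and 100% = reporter-only cells lacking LRH-1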
SRC1 inh: inhibitors of human steroid receptor coactivator 1 (SRC1); Q15788; HEK293 GAL4-SRC1 luciferase reporter, luminescence; inhibition, % at 3.6 µM; actives 0.12% (n = 360,000); AID 588354;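 active = inhibition above the campaign mean plus 3 SD, with each screening campaign given its own cutoff, cut at about 60% in these data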;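 note: 0% = DMSO treated cells and 100% = gossypol at 36 µM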
Shn3 3UTR inh: inhibitors of Schnurri-3 3'UTR reporter in osteoblasts. actives 0.52% (n = 360,000). Clone20 osteoblast Shn3 3'UTR firefly luciferase, 24 h. inhibition, % at 12.5 µM;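 active = mean inhibition of at least 75% with every replicate also reaching 75%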;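 note: 0% = median of neutral control wells and 100% = pilot-screen positive control compound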
SRC2 inh: human SRC2 (NCOA2) inhibition; HEK293 GAL4-SRC2 luciferase reporter, luminescence; inhibition, % at 9 µM; actives 0.17% (n = 370,000);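 active = inhibition above the mean inhibition of all tested compounds plus 3 SD, set per campaign, cut at about 52% in these data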;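 note: 0% = DMSO treated cells and 100% = cells given Gossypol at 36 µM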
* = called active by the depositor; x = no result given.

SMILES | LMP1 NFkB inh | SRC3 inh | NR5A2 inv ag | SRC1 inh | Shn3 3UTR inh | SRC2 inh
C/C(=C/c1nc(N)n(Cc2ccccc2)c1Cc1ccccc1)Cn1[nH]c(=O)n(-c2ccccc2)c1=O | x | x | x | x | x | 27
COc1ccc(-c2nc(-c3ccc(NC(=O)c4ccncc4)cc3)no2)cc1OC | 27 | 26 | 11 | 43 | 90* | x
CN(C)c1ccc(/C=C/c2ccc3ccccc3[n+]2C)cc1 | 22 | 70* | 97* | 63* | 67 | 10
NCCN1C(=O)S/C(=C\c2ccc3c(c2)OCO3)C1=O | 5 | 31 | 23 | 13 | 63 | 69*
COc1cccc(/C=N/NC(=O)c2cc3cc([N+](=O)[O-])ccc3s2)c1O | 64* | 20 | 3 | 4 | 91* | 10
COc1ccccc1C(=O)Nc1nc2ccc(S(C)(=O)=O)cc2s1 | -4 | -16 | -8 | -15 | -27 | -32
COc1ccc(-n2c(Cc3cccs3)nnc2SCC(=O)Nc2cccc3ccccc23)cc1 | x | x | x | x | x | 1
CN1OC[C@@H]2CN(C(=O)c3ccc([N+](=O)[O-])cc3)[C@H](c3ccccc3Br)C[C@@H]21 | x | x | x | x | x | 21
Cc1ccc(NS(=O)(=O)c2ccc(C(=O)NC3CCN(Cc4ccccc4)CC3)cc2)cc1 | 27 | 21 | 38 | 31 | 85* | -1
CCCC(=O)NC(c1cccs1)c1cc(Cl)c2cccnc2c1O (stereo unspecified) | 31 | 23 | -7 | 10 | 80 | -17
CCC(C)Sc1cc(-c2nc3ccc(C)cn3c2NCc2ccccc2)ccc1OC (stereo unspecified) | 14 | 13 | 15 | 16 | 97* | 17
O=C(c1ccccc1)N1CCC2CCN(CCc3ccccc3)CC21 (stereo unspecified) | x | x | x | x | x | 8
C[C@H](CO)N1C[C@H](C)[C@@H](CN(C)C(=O)NC2CCCCC2)Oc2c(NS(=O)(=O)c3cn(C)cn3)cccc2C1=O | 50* | -8 | -5 | -3 | 1 | 8
COc1ccc(CN2C(C(=O)NCC(C)C)CSCCS2(=O)=O)cc1 (stereo unspecified) | x | x | x | x | x | 18
COc1ccc(C(=O)/C=C2\Sc3ccccc3N2C)cc1 | -69 | -69 | -117 | -115 | -87 | -48
COc1ccc(CC2=CC(=O)c3ccccc3C2=O)cc1 | 7 | -1 | 20 | 7 | 89* | -12
CN(Cc1ccc(F)cc1)C(=O)CN1CCN(S(=O)(=O)c2ccc3c(c2)OCCCO3)CC1 | 48* | -4 | 1 | 11 | -14 | -5
CN(Cc1ccccc1)C1=CC(=[N+]2CCCCC2)CC(C)(C)C1 | 44* | 72* | 84* | 61* | 85 | -2
C=C1C(=O)OC2C1CCC(C)C1C=CC(=O)C12C (stereo unspecified) | -82 | -10 | -21 | -29 | 58 | -19
COC(=O)[C@]12C[C@H](CC(=O)NCc3ccc(C)o3)C(=O)N(CCC3=CCCCC3)C1=C[C@H](C(C)C)O[C@@H]2C1CC1 | x | x | x | x | x | 31
CCN(CC)Cc1c(O)ccc2c([N+](=O)[O-])c(C)n(-c3ccc(OC)cc3)c12 | 37 | 49 | 24 | 61* | 7 | 47
CCOc1cc(C)c(S(=O)(=O)Nc2ccc3cn[nH]c3c2)cc1C | 6 | 28 | 25 | 2 | 87* | x
Cc1nc2c(-c3ccc(F)cc3)cnn2c(N)c1-c1ccccc1 | 15 | 71* | 63 | 70* | -4 | 70*
CCCNc1nc2c(c(=O)n(C)c(=O)n2C)n1Cc1cccc(C)c1 | 10 | 15 | 11 | 4 | 96* | 9
CCCS(=O)(=O)N1CCC(C(=O)NC2CCCC(C)C2C)CC1 (stereo unspecified) | 3 | 4 | 14 | -31 | -11 | -12
SMILES | LMP1 NFkB inh | SRC3 inh | NR5A2 inv ag | SRC1 inh | Shn3 3UTR inh | SRC2 inh
O=C(NCCN1CCC(Cc2ccccc2)CC1)C1CCCN(S(=O)(=O)c2ccc([N+](=O)[O-])cc2)C1 (stereo unspecified) | x | x | x | x | x | 24
C=C[C@]1(C)C=C2CC[C@H]3[C@@](C)(CCC[C@@]3(C)C(=O)O)[C@@H]2CC1 | 2 | 7 | 1 | 0 | -49 | x
O=S(=O)(Nc1cccc2cccnc12)c1ccccc1 | -1 | -55 | 28 | -64 | 79 | -100
O=C(OCCN1C(=O)c2cccc3c(N4CCOCC4)ccc(c23)C1=O)c1ccccc1Cl | 14 | 22 | 8 | 15 | 86* | 25
CCCCn1c(=O)[nH]c(=O)c2c1nc(Cn1ncc(Cl)c(Cl)c1=O)n2CCC | -46 | 8 | -1 | -7 | 98* | -15
COc1ccc(-c2cc(-c3nnc(SCC(=O)N4CCOCC4)n3N)[nH]n2)cc1 | x | x | x | x | x | 14
c1ccc(-n2nnc3c(N4CCOCC4)ncnc32)cc1 | 53* | -66 | -117 | -90 | -3 | 1

Source: PubChem BioAssay
